In the library only some 21% were active in any assay of this set; here they are far more common.
ELG1 DNA repair: ELG1-dependent DNA repair inhibition; 330,000 tested, 2.3% active; Potency, µM (series often up to 46.1 µM), without a hit: at the highest dose activity change, negative = inhibition, usual class: inhibitors; HEK293T ELG1-luciferase reporter, luminescence, 16 h; DNA damage induced by 5-fluorouridine; note: potency is the fitted concentration of half-maximal effect; nearly all actives have a fitted effect of over 55% in size
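In this reporter screen, reduction of luminescence relative to DMSO vehicle indicated activity. Compounds and 5-fluorouridine were added together to 2,000 cells per well, incubated for 16 hr at 37 °C, then developed with ONE-Glo.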
TDP1 cell CPT: growth inhibition of DT40 Tdp1-/-;hTDP1 cells with camptothecin (screen for TDP1 inhibitors). chicken DT40 Tdp1-/-;hTDP1 cells + 20 nM CPT, ATP luminescence, 48 h. Potency, µM (highest dose often 46.2 µM), inactives show top-dose activity change, negative = growth inhibition, most hits filed as inhibitors. 420,000 tested, 12% active. AID 686979; note: potency is the fitted concentration of half-maximal effect; nearly all actives have a fitted effect of over 55% in size
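Chicken DT40 Tdp1-/- cells stably complemented with human TDP1 were seeded at 400 cells/well in medium containing 20 nM camptothecin, exposed to pin-transferred compounds, and grown at 37 °C for at least 48 hr. Viability was read as ATP luminescence.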
IL-1B inflam inh: inflammasome signaling inhibition, IL-1 beta readout | AID 743279 | activity change, % at 57.5 µM | THP-1 LPS/ATP IL-1B secretion, AlphaLISA, 16 h; hits give low values | 360,000 tested, 4.7% active; in the data active = activity change below about -50%; inconclusive = mostly about -30% to -49%
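THP-1 cells pretreated 1 hr with compounds (up to 57.5 uM final), then stimulated with LPS (250 ng/mL final) plus ATP (1.25 mM final); secreted IL-1B measured by AlphaLISA after 16 hr, decreased signal indicating inhibition.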
RORgamma inh: ROR gamma (mouse) transcription inhibition; P51450; Drosophila S2 Gal4-RORgamma UAS-luciferase reporter, 20 h; Potency, µM (series often up to 53.6 µM), inactives show at the top dose activity change, negative = inhibition, actives largely listed as inhibitors; 310,000 tested, 5.4% active; note: potency is the fitted concentration of half-maximal effect; nearly all actives have a fitted effect of over 60% in size
Target sequence (P51450 whole entry, looked up, the tested form may be a part): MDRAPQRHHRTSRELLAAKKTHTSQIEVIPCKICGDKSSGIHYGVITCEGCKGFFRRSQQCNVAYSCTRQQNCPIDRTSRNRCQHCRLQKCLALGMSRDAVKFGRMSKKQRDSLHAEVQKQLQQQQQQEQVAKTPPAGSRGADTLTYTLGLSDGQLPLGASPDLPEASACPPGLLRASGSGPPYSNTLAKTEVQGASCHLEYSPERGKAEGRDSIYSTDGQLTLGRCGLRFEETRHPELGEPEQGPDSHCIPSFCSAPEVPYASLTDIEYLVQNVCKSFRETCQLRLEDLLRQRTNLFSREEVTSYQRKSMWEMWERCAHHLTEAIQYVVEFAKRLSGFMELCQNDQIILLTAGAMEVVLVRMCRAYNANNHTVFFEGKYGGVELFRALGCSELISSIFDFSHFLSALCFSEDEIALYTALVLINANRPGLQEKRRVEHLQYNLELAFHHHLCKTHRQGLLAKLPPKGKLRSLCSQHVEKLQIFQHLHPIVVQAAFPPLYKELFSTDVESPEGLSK
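Stable Schneider cell line, Gal4 DNA-binding domain fused to ROR gamma, UAS-luciferase. Cmpd 1 hr RT → CuSO4 700 uM final → 20 hr RT → luciferase reagent 10 min → luminescence.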
Gal4-VP16 FLuc: Gal4-VP16 reporter inhibition counter-screen | Drosophila S2 Gal4-VP16 UAS-luciferase, luminescence, 20 h | Potency, µM (titrated, usually from 53.6 µM), inactives show top-dose activity, negative = inhibition, usual class: inhibitors | 310,000 tested, 3.5% active | AID 2546;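 note: Gal4-VP16 expression switched on by copper sulfate through the metallothionein promoter; potency is the fitted concentration of half-maximal effect; nearly all actives have a fitted effect of over 50% in size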
TDP1 cell noCPT: qHTS for Inhibitors of human tyrosyl-DNA phosphodiesterase 1 (TDP1): qHTS in cells in absence of CPT; 420,000 tested, 15% active; Potency, µM (top dose mostly 46.2 µM), inactives show at the top dose activity change, negative = growth inhibition, actives largely listed as inhibitors; DT40 Tdp1-/- hTDP1 cells, no CPT, ATP luminescence, 48 h; note: potency is the fitted concentration of half-maximal effect; nearly all actives have a fitted effect of over 55% in size
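Chicken DT40 Tdp1-/- cells complemented with human TDP1, screened without camptothecin (DMSO vehicle only), 400 cells/well. Compounds pin-transferred, cells incubated at 37 °C for at least 48 hr. Growth read as ATP-dependent luminescence (CellTiter-Glo, 30 min at RT).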
Starred values were filed as active, the others as inactive; ? = inconclusive; nt = not tested or not shown; [ ] = another dose, or the depositor's remark. Unless noted, calls come from the whole dose curve; as a rule, active = well fitted curve in the direction sought with a large enough effect; inconclusive = small, poorly fitted or top-dose-only effect, or another doubt; inactive = no such curve, though single readings can be large; an effect the other way counts as inactive or inconclusive. % is set by controls: 0 for no effect and ±100 for the full control effect.

SMILES	ELG1 DNA repair	TDP1 cell CPT	IL-1B inflam inh	RORgamma inh	Gal4-VP16 FLuc	TDP1 cell noCPT
Cc1cccc(OCc2nc(CC(=O)Nc3ccc(Cl)cc3)cs2)c1	nt	20.6µM*	nt	nt	nt	?
Cn1c2c(c(=O)n(C)c1=O)[C@@]1(C(=O)Nc3ccccc31)C(C#N)=C(N)O2	13.1%	?	0.0	20µM*	?	?
Cc1ccc(NC(=O)Nc2cccs2)cc1	?	16.4µM*	-17.1	-23.2%	15.0%	25.9µM*
O=C(NC(=S)N1CCCCC1c1cccnc1)c1ccc(Br)cc1 (stereo not drawn)	0.5%	?	-7.3	0.501µM*	1.26µM*	-2.9%
Cn1cccc1/C=N/NC(N)=S	13.8%	?	25.2	6.31µM*	?	20.6µM*
C=CC[C@@H](CC(=O)N[C@@H](CO)Cc1ccccc1)C(=O)N[C@H](COC(=O)[C@@H](CC=C)CC(=O)OC(C)(C)C)Cc1ccccc1	-6.5%	13µM*	8.8	nt	nt	20.6µM*
N#CC(Sc1ccccn1)c1ccc(Cl)cc1 (stereo not drawn)	?	?	-99.6*	-19.9%	0.0%	?
Cc1cnc(-n2ncc(C(=O)N(C)C3CCOC3)c2-c2cccs2)nc1-c1ccc(F)cc1 (stereo not drawn)	nt	14.3%[9.04 µM]	nt	nt	nt	-20.1%
CC(C)CC(=O)NC(=S)Nc1ccc(S(=O)(=O)N2CCCC2)cc1	-25.1%	?	2.2	15.8µM*	-13.1%	?
C[C@@H]1NC(=O)N[C@@H]1CCCCCC(=O)O	nt	-13.5%	-102.1*	nt	nt	-12.1%
Cc1cccn2c(=S)[nH]nc12	nt	4.3%	9.7	nt	nt	-3.1%
COCCCNC(=O)c1c(N)n(-c2cccc(S(N)(=O)=O)c2)c2nc3ccccc3nc12	11.6µM*	?	-52.5*	-13.2%	-6.4%	?
COC(=O)c1cccc(NC(=O)c2onc3c2CCCC3)c1	?	-12.6%	18.9	7.08µM*	?	0.4%
Cc1sc2ncn(CC(=O)N3CCN(c4cccc(Cl)c4)CC3)c(=O)c2c1S(=O)(=O)N1CCN(c2ncccn2)CC1	nt	-18.8%	nt	nt	nt	-25.7%
COc1cc(NC(=O)c2c(C)oc3c2C2=NCCN2C=N3)cc(OC)c1OC	nt	-14.0%	nt	nt	nt	?
COC(=O)c1ccc(NC(=O)CN2CCN(S(=O)(=O)c3cc(Cl)ccc3OC)CC2)cc1	?	?	16.7	-22.8%	-18.7%	16.4µM*
CCOC(=O)c1sc(N2C(=O)c3oc4ccc(C)cc4c(=O)c3C2c2ccccc2F)nc1C (stereo not drawn)	nt	18.1%	nt	nt	nt	-7.4%
C=CC[C@@H](CC(=O)NCCO)C(=O)N[C@@H](COC(=O)[C@@H](CC=C)CC(=O)OC(C)(C)C)Cc1ccccc1	?	?	-6.4	nt	nt	-27.1%
O=C(NCc1ccco1)c1cccc2c1C(=O)c1ccc(N3CCCC3)cc1S2(=O)=O	13µM*	?	0.9	nt	nt	?
COc1ccc2[nH]c(-c3ccccc3)cc(=O)c2c1	nt	nt	nt	?	-26.2%[96.6 µM]	nt
CC1CCCCC1NC(=O)CSc1nnc(C(F)(F)F)n1C (stereo not drawn)	nt	-2.5%	-14.9	nt	nt	10.0%
CO[C@H]1[C@H](NC(=O)c2ccco2)c2ccccc2C12CCN(Cc1cnc(N(C)C)s1)CC2	nt	3.9%[9.04 µM]	nt	nt	nt	-12.6%
Cc1cc(Br)cn2c(Cc3ccsc3)c(C3CCCCC3)nc12	nt	?	0.0	nt	nt	?
O=C1CS/C(=N/N=C/c2ccco2)N1Cc1ccc(F)cc1	-8.6%	-4.1%	3.5	36.2%	-11.3%	-27.4%
COc1cccc(-c2cc(=O)c3cc(NC(=O)c4ccc(N(C)C)cc4)ccc3[nH]2)c1	-18.3%	0.92µM*	143.9	-14.3%	?	1.03µM*
SMILES	ELG1 DNA repair	TDP1 cell CPT	IL-1B inflam inh	RORgamma inh	Gal4-VP16 FLuc	TDP1 cell noCPT
O=C(O)CN1C(=O)/C(=C/c2ccc(N3CCCCC3)o2)SC1=S	-3.7%	?	6.5	-16.2%	-0.7%	23.1µM*
NC(=S)N/N=C/C=C/c1ccccc1	14.0%	5.8µM*	-23.1	2µM*	?	5.8µM*
Cc1ccc(CSc2nnc(-c3ccncc3)n2C)cc1	-10.5%	-13.9%	-18.8	-4.3%	-1.8%	-1.4%
CC(C)NC(=O)C1(C)CN(S(C)(=O)=O)CC(=O)N1C1CC1 (stereo not drawn)	nt	30.2%	9.9	nt	nt	12.6%
COc1cccc(N2CC(NC(=O)/C=C\c3ccc4c(c3)OCO4)CC2=O)c1 (stereo not drawn)	nt	-15.4%	nt	nt	nt	-27.6%
C[C@H](CO)N1C[C@H](C)[C@H](CN(C)S(=O)(=O)c2ccccc2F)OCc2cnnn2CCCC1=O	nt	4.2%	-5.4	nt	nt	0.1%
CCOC(=O)c1cc2c(=O)n3ccccc3nc2n(CC2CCCO2)c1=NC(=O)c1ccc(OC)cc1OC (stereo not drawn)	nt	?	nt	nt	nt	16.4µM*
COc1ccccc1CNC(=O)c1ccc(-c2ccccc2C(F)(F)F)o1	1.1%	20.6µM*	-14.5	?	-30.0%	20.6µM*
CCCCCC(=O)N1CCN(S(=O)(=O)c2ccc3c(c2)OCCO3)CC1	-1.1%	-3.9%	9.0	nt	nt	-19.8%
COc1cc2c(cc1OC)[C@@H]1Cc3ccc(OC)c(OC)c3CN1CC2	-8.0%	3.3%	29.9	14.7%	-11.5%	?
CCn1c(SCC(=O)NCc2ccco2)nc2c1c(=O)n(C)c(=O)n2C	-19.9%	-5.2%	9.3	1.4%	16.7%	-0.9%
CNC(=S)NNC(=O)c1ccc(=O)n(Cc2cccc(C(F)(F)F)c2)c1	3.2%	?	29.0	?	-8.3%	?
Cc1ccc(NC(=O)CSCC(=O)Nc2ccc(N3CCOCC3)c(Cl)c2)cc1	-35.7%	-27.1%	-10.0	-24.2%	-6.6%	-29.7%
S=c1nc(C2CCCCC2)[nH]c2ccccc12	6.7%	-10.2%	33.2	0.631µM*	8.91µM*	?
CN(Cc1ccc(OC(F)F)cc1)C(=O)c1cccc(S(=O)(=O)N2CCN(c3ccccc3)CC2)c1	nt	14.6µM*	-62.4*	nt	nt	2.91µM*
CC(C)CCn1c(=O)c2sccc2n2c(CCCC(=O)Nc3ccc(F)c(Cl)c3)nnc12	nt	-15.1%	nt	nt	nt	?

Bioassay records as filed in PubChem.
